Only some compounds are listed: those with a hit (about 3.5% of all), similar ones and a draw of the others.
TRAIL sens C8: viability loss with TRAIL in NB7+C8 cells, primary screen, TRAIL sensitizer project, cell-based, ATPlite luminescence; AID 624354, 2012; actives 1% (n = 360,000); inhibition (viability loss, TRAIL sensitization), % at 10 µM;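 active = compounds causing at least 50% loss of cell viability in the single-dose screen, relative to plate controls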
TROY signal inh: inhibitors of TROY-driven NF-kB signaling, primary screen, Q293 LMP1-TROYcd cells, NF-kB luciferase, uHTS | Q293 LMP1-TROYcd NF-kB luciferase reporter, 4 h | inhibition, % at 10 µM | AID 1347056, 2019 | actives 0.98% (n = 360,000);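 active = compounds whose plate-normalised and pattern-corrected inhibition of the luciferase reporter signal at the single screening dose is 50% or more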
HSP90 inh: HSP90 inhibitors, primary screen, cell lysate, luminescence; Heat shock protein HSP 90 (rabbit reticulocyte lysate; luciferase refolding); Rabbit reticulocyte lysate, luciferase refolding luminescence, 3 h; inhibition, % at 5.6 µM; actives 0.91% (n = 290,000); AID 1789, 2009;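 active = inhibition above the screen-wide mean plus 3 SD, computed separately per campaign, cut at about 16% in these data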;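 also: inhibitors lower the luminescence because luciferase stays unfolded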
Platelet DG rel: inhibitors of platelet dense granule secretion, primary screen, cell-based, MLPCN, human platelets; human platelet-rich plasma, SFLLRN dense granule ATP release, luminescence; inhibition, %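 (compounds screened at 7.5 µM in platelet-rich plasma)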; actives 0.22% (n = 300,000); AID 1663, 2009;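 active = mean replicate score, as percent of positive control, at or above 50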
PPC-1+TRAIL kill: compounds killing PPC-1 cancer cells with TRAIL present, primary screen, TRAIL potentiator project, ATPLite luminescence, uHTS | PPC-1 cells + TRAIL, ATPLite viability luminescence | cell killing (% activity), % at 4 µM or 5 µM | actives 0.41% (n = 220,000) | AID 1443, 2008;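 active = cell killing above 50% in the first pass at 4 µM, then a duplicate retest at 5 µM averaging 50% or more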
TWEAK Fn14 block: inhibitors of TWEAK-Fn14 signaling, primary screen, luciferase reporter cells, uHTS; AID 1159606, 2016; inhibition, % at 10 µM; TWEAK-stimulated Fn14 reporter cells, luciferase luminescence, 8 h; actives 2% (n = 360,000); in the data active = inhibition above about 50%
HSP90 inh confirm: HSP90 inhibitors, confirmation, cell lysate, luminescence. inhibition, % at 5.9 µM. shares compounds with HSP90 inh. actives 64% (n = 2,300). AID 1846, 2009. rabbit reticulocyte lysate, luciferase refolding luminescence, 3 h; in the data active = inhibition above about 18%
FLuc counter: firefly luciferase inhibitors, HSP90 counter-screen, confirmation, artefact control for HSP90 inhibitor project, biochemical, luminescence, triplicate; shares compounds with HSP90 inh; purified native firefly luciferase; inhibition, % at 5.9 µM; actives 48% (n = 2,300); AID 1847, 2009;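 active = inhibition above the mean inhibition of all tested sample wells plus 3 SD, cut at about 10% in these data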
Target sequence (P08659 whole entry, looked up): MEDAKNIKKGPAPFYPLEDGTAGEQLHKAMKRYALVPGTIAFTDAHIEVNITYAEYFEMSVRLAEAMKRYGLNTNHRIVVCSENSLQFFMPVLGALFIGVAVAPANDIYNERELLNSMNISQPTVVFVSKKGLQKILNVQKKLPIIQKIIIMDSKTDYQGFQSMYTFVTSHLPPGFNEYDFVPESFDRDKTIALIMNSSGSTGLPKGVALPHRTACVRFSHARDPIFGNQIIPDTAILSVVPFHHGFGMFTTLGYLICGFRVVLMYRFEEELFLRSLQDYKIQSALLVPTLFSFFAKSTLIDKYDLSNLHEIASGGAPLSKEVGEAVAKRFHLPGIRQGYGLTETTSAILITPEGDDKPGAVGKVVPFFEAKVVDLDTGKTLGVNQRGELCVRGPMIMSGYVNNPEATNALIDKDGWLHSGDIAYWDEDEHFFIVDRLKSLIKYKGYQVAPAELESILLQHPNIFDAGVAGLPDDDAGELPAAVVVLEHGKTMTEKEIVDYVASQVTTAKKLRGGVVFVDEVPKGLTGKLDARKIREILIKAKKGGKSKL
Each line names hits and unclear results; the compound was inactive in the other large screens (follow-up assays come after a bar, where shown).

COc1cccc(/C=C2\Oc3ccc(O)cc3C2=O)c1O	TRAIL sens C8 65, HSP90 inh 17 (no result: PPC-1+TRAIL kill) | HSP90 inh confirm 33 | FLuc counter 34
CC(=O)N1c2ccccc2Oc2cc3ccccc3cc21	HSP90 inh 21 | HSP90 inh confirm 47 | FLuc counter inactive
Cc1cc(Br)cn2c(CC(C)(C)C)c(-c3cccc(Cl)c3)nc12	none (no result: HSP90 inh, Platelet DG rel, PPC-1+TRAIL kill)
N=c1sccn1CC(=O)Nc1ccc([N+](=O)[O-])cc1Cl	HSP90 inh 20.9 | HSP90 inh confirm inactive | FLuc counter inactive
CCOC(=O)c1c(C)[nH]c(C(=O)COC(=O)[C@H](C)N2C(=O)C3CCCCC3C2=O)c1C (stereo partly drawn)	none (no result: HSP90 inh, Platelet DG rel, PPC-1+TRAIL kill)
CC(=O)Oc1ccc(Nc2ccccc2)cc1	HSP90 inh 31 | HSP90 inh confirm 56 | FLuc counter inactive
Cc1nn(-c2ccccn2)c(C)c1Oc1ccccc1O	none
CN(C)c1ccc(/C=N/Nc2nc3ccccc3o2)cc1	TROY signal inh 53, HSP90 inh 45, TWEAK Fn14 block 81 (no result: PPC-1+TRAIL kill) | HSP90 inh confirm 63 | FLuc counter 62
Cc1ccc(S(=O)(=O)/N=C2/C=C(Sc3ncn[nH]3)C(=O)c3ccccc32)cc1	HSP90 inh 89.3, TWEAK Fn14 block 94.7 (no result: Platelet DG rel) | HSP90 inh confirm 37.8 | FLuc counter 44.9
O=S(=O)(O)c1ccc(NN=Cc2ccccc2O)cc1	none (no result: HSP90 inh, Platelet DG rel, PPC-1+TRAIL kill)
O=C(N/N=C/c1cn(-c2ccccc2)nc1-c1cccnc1)c1cccnc1	none
N#CC1(NC(=O)CN2C(=O)c3ccccc3C2=O)CCCCC1	none (no result: HSP90 inh, Platelet DG rel, PPC-1+TRAIL kill)
CC(c1ccccc1)n1c(-c2cccs2)nc2c(c(=O)c3ccccc3n2C)c1=O (stereo not drawn)	HSP90 inh 25.2 | HSP90 inh confirm inactive | FLuc counter inactive
Nc1cc2nsnc2cc1Br	TRAIL sens C8 96, HSP90 inh 25 | HSP90 inh confirm inactive | FLuc counter inactive
COCC(C)n1c(C)cc(C(=O)Cn2nc(C(=O)O)c3ccccc3c2=O)c1C (stereo not drawn)	HSP90 inh 42 | HSP90 inh confirm 52 | FLuc counter inactive
O=NN(C(=O)NC1CCC(C(=O)O)CC1)C1CCC(C(=O)O)CC1 (stereo not drawn)	none (no result: HSP90 inh, Platelet DG rel, PPC-1+TRAIL kill)
O=C(NC(=S)Nc1cccc2c(O)cccc12)c1ccccc1[N+](=O)[O-]	HSP90 inh 35.1 (no result: PPC-1+TRAIL kill) | HSP90 inh confirm inactive | FLuc counter inactive
CCN(CC(=O)Nc1cc(Cl)ccc1C)C(=O)CCc1nc2ccccc2c(=O)[nH]1	none (no result: HSP90 inh, Platelet DG rel, PPC-1+TRAIL kill)
O=C(Nc1ncc([N+](=O)[O-])s1)c1cccc([N+](=O)[O-])c1	HSP90 inh 16.4, TWEAK Fn14 block 93.4 | HSP90 inh confirm 59.8 | FLuc counter 34.4
O=C(NNC(=S)NC(=O)c1cccnc1)c1ccc(F)cc1	HSP90 inh 28 | HSP90 inh confirm inactive | FLuc counter inactive
OC(c1cc(C(F)(F)F)nc2c(C(F)(F)F)cccc12)C1CCCCN1 (stereo not drawn)	none (no result: HSP90 inh, Platelet DG rel, PPC-1+TRAIL kill)
COc1ccc(N(CC(=O)Nc2ccc3c(c2)OCO3)S(C)(=O)=O)c(OC)c1	none
O=C(OCc1c(-c2ccccc2)ncc2ccccc12)c1ccc(Cl)cc1Cl	none (no result: HSP90 inh, Platelet DG rel, PPC-1+TRAIL kill)
COc1ccc(-c2noc(C3CCCN(C(=O)Nc4ccccc4)C3)n2)cc1 (stereo not drawn)	HSP90 inh 18.6 (no result: PPC-1+TRAIL kill) | HSP90 inh confirm inactive | FLuc counter inactive
COc1cccc(NC(=O)c2c([N+](=O)[O-])cnn2C)c1	none (no result: PPC-1+TRAIL kill)
O=C1C=C(OCCCl)CC(c2cccc(Cl)c2)O1 (stereo not drawn)	none (no result: TROY signal inh, HSP90 inh, Platelet DG rel, PPC-1+TRAIL kill, TWEAK Fn14 block)
C[n+]1ccccc1/C=C1\Sc2ccccc2N1CCO	HSP90 inh 18 (no result: PPC-1+TRAIL kill) | HSP90 inh confirm inactive | FLuc counter inactive
O=C(O)c1ccc(N/N=C/c2cn(Cc3ccc(F)cc3)c3ccccc23)cc1	HSP90 inh 40, TWEAK Fn14 block 52 | HSP90 inh confirm 39 | FLuc counter 25
CCN(CC)C(=O)CN1C(=O)NC2(CCc3ccccc3C2)C1=O (stereo not drawn)	none
COc1ccc(N(C(C)C(=O)NN=C2CCCCCCC2)S(C)(=O)=O)cc1 (stereo not drawn)	none
C/C(=N\Nc1ccc(C(=O)O)cc1)c1ccc2c(c1)Nc1ccccc1S2	HSP90 inh 24 | HSP90 inh confirm 28 | FLuc counter inactive
CCc1ccc(NC(=O)c2c(C(=O)Nc3ccccc3)sc3nc(C)cc(=O)n23)cc1	none
Cc1cc(Nc2ccccc2)n(-c2ccccc2)n1	none
CC(C)c1nc2sc3c(NCc4ccccc4)ncnc3c2c2c1COC(C)(C)C2	none
O=C(CSc1nnc2ccc(-c3ccncc3)nn12)c1cccs1	HSP90 inh 66 | HSP90 inh confirm inactive | FLuc counter inactive
O=Cc1ccnc(-c2ccc(OC(=O)c3ccco3)cc2)n1	none
Cc1cccc(Cc2cnc(N3C(=N)SC(c4ccccc4)C3=O)s2)c1 (stereo not drawn)	none
CC(C)(C)[C@@H]1COC(=O)[C@H](Cc2ccc(F)cc2)C/C=C\C[C@@H](CC(=O)N(CCO)Cc2ccccc2)C(=O)N1	none (no result: HSP90 inh, Platelet DG rel, PPC-1+TRAIL kill)
CCCc1ccc(OCc2ccc(C(=O)O)o2)c(OC)c1	HSP90 inh 81 | HSP90 inh confirm 82 | FLuc counter 41
C=C1C2(C(=O)NCc3ccco3)CCC(C2)C1(C)C (stereo not drawn)	HSP90 inh 20 | HSP90 inh confirm inactive | FLuc counter inactive
c1csc(CNc2ccn3nc(-c4ccc(OCCN5CCOCC5)cc4)cc3n2)c1	none (no result: HSP90 inh, Platelet DG rel, PPC-1+TRAIL kill)
Cc1ccc(OCC(=O)NCCc2c[nH]c3ccccc23)cc1	none
C/C(=N\NC(=O)c1cc(C)nc2ccc(C)cc12)c1ccncc1	none (no result: PPC-1+TRAIL kill)
CC(=O)N=c1sc2ccccc2n1C	none
COc1ccc(NC(=O)c2c(-c3c(Cl)cccc3Cl)noc2C)c(OC)c1	none (no result: PPC-1+TRAIL kill)
Cc1nc(C)c(C(=O)Nc2ncc([N+](=O)[O-])s2)o1	HSP90 inh 47.0, TWEAK Fn14 block 85.4 | HSP90 inh confirm 65.8 | FLuc counter 40.6
Cc1ccc(S(=O)(=O)/N=C2/C=C(Sc3ncn[nH]3)C(=O)c3ccccc32)c(C)c1	HSP90 inh 84.9 (no result: TRAIL sens C8, TROY signal inh, Platelet DG rel, TWEAK Fn14 block) | HSP90 inh confirm 44.3 | FLuc counter 37.9

Screening results from PubChem BioAssay.
